M1 PAM parental: nonselective activator or artifact in parental CHO-K1 calcium assay. ATP EC20, Fluo-8 calcium fluorescence; 0% at ATP EC20, 100% at ATP max. activation, % at 3 µM. 360,000 tested, 0.02% active;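 active means activation above the run cutoff, the mean activation of all test compounds plus 3 SD, cut at about 40% in these data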;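 further: peak over basal fluorescence ratio in a 140 s read after ATP addition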
M1 ag: activates human CHRM1 receptor | AID 588814 | activation, % at 3 µM | 360,000 tested, 0.33% active | CHO-K1 hM1, Fluo-8 calcium fluorescence, agonist mode; 0% DMSO, 100% acetylcholine EC100;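 active means activation above the run's mean compound activation plus 3 SD, cut at about 16% in these data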;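 further: peak over basal fluorescence ratio within a 140 s kinetic read after compound addition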
Target sequence (P11229 whole entry, looked up): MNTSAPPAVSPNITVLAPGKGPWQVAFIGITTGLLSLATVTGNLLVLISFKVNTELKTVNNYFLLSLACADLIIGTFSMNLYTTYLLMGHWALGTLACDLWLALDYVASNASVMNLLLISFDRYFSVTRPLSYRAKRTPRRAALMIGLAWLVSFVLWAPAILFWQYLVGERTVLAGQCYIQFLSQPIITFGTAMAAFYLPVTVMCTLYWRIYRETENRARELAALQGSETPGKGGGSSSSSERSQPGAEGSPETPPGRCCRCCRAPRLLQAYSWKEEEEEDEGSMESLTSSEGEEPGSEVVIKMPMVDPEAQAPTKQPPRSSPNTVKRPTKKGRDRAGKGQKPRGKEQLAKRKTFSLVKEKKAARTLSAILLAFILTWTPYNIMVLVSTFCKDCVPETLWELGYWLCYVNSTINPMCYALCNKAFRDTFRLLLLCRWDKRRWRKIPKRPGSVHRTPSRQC
CHO-K1 Ca antag: M1 antagonist counterscreen hit in parental CHO-K1 cells | inhibition, % at 3 µM | ATP-induced calcium, Fluo-8 fluorescence | AID 602250 | 360,000 tested, 0.6% active;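 active means inhibition above a per-plate cutoff, the plate's mean sample inhibition plus 3 SD, cut at about 24% in these data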
CHRM1 PAM: positive allosteric modulators of human M1 muscarinic receptor; P11229; CHO-K1 hM1, Fluo-8 calcium fluorescence, ACh EC20; 0% = ACh EC20, 100% = maximal ACh; activation, % at 3 µM; 360,000 tested, 0.088% active; AID 588819; in the data active means activation above about 19%, passing the limit was not always enough
M1 ag parental: M1 agonist counterscreen hit in parental CHO-K1 cells; activation, % at 3 µM; Fluo-8 calcium fluorescence; scaled to maximal ATP response, vehicle zero; 360,000 tested, 0.48% active; in the data active means activation above about 15%;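 further: untransfected CHO-K1 host cells lacking M1 receptor as counterscreen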
CHRM1 antagonist: blocks human M1 muscarinic receptor; CHO-K1 hM1, Fluo-8 calcium fluorescence, ACh EC80 antagonist; inhibition, % at 3 µM; 360,000 tested, 1.3% active;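 active means percent inhibition above its own plate's cutoff, namely the mean of that plate's compound wells plus 3 SD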;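 further: peak over basal fluorescence ratio during 140 s after agonist addition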
Hits are given with their value; i = inactive. This is a sample that favours compounds with a hit; in the whole collection about 2.3% have one here.

SMILES	M1 PAM parental	M1 ag	CHO-K1 Ca antag	CHRM1 PAM	M1 ag parental	CHRM1 antagonist
CCN(c1ccccc1)S(=O)(=O)c1cccc(C(=O)OCC(=O)c2c(N)n(C)c(=O)n(C)c2=O)c1	i	i	i	i	i	i
CCOc1ccc(CN2CCC(Cc3ccccc3)CC2)cc1	i	i	i	i	i	58
Cc1ccc(S(=O)(=O)N2CCN(C(=O)CN3C(=O)c4ccc([N+](=O)[O-])cc4C3=O)CC2)c(C)c1	i	i	i	i	i	i
COc1ccc(CN2CCCC(C(=O)c3cccc(OC(C)C)c3)C2)cc1Cn1cccn1 (stereo not drawn)	i	i	i	i	i	37
O=C(Nc1ccc(S(=O)(=O)Nc2ncccn2)cc1)c1ccc2ncsc2c1	i	i	i	i	i	i
O=C1NC(=O)C(c2ccccc2)(c2ccccn2)N1 (stereo not drawn)	i	i	i	i	i	i
CC(=O)N(c1ccc(C)cc1)C1C=CS(=O)(=O)C1 (stereo not drawn)	i	i	24	i	i	i
O=C(COc1ccccc1)Nc1ccncc1	i	i	i	i	i	i
COC(=O)c1ccccc1-c1c2ccc(=N)cc-2oc2cc(N)ccc12	i	890	88	i	678	102
C[n+]1c(-c2ccccc2)cc2c(=Cc3ccc([N+](=O)[O-])cc3)c3ccccc3n21	i	i	i	i	i	42.2
O=C(COc1ccccc1)NC(=S)N1CCc2ccccc21	i	i	24.2	i	i	i
COc1cccc(N2CCN(c3ccc4nnc(CCC(=O)Nc5ccc(C)cn5)n4n3)CC2)c1	i	i	i	i	i	i
O=[N+]([O-])c1cccc(C2(O)COc3ccccc3O2)c1 (stereo not drawn)	i	i	i	i	i	i
Cc1sc2ncnc(N3CCC(C(=O)NNC(=O)COc4ccccc4Cl)CC3)c2c1C	i	i	i	i	i	32
N=c1c2ccccc2nc2n1CCCCC2	i	i	34	i	i	i
Cn1c(SCC(N)=O)nnc1C1CCN(S(=O)(=O)c2ccccc2C(F)(F)F)CC1	i	i	i	i	i	i
Cc1cccc(OCc2n(CC(=O)OC3CC(C)CCC3C(C)C)c3ccccc3[n+]2C)c1 (stereo not drawn)	i	i	i	i	i	38
CCC(Sc1nncn1C)C(=O)Nc1nnc(-c2ccccc2Cl)s1 (stereo not drawn)	i	i	i	i	i	i
CCN1CCN(Cc2nc3cc(NC(=O)COc4ccc([N+](=O)[O-])cc4)ccc3n2C)CC1	i	i	i	i	i	61
COc1ccc(CNC(=O)COC(=O)CN2C(=O)NC3(CCCC3)C2=O)cc1	i	i	i	i	i	i
O=C(CCn1c(=O)oc2ccccc21)NCc1ccc2c(c1)OCO2	i	i	i	i	i	i
Cc1ccccc1C(=O)NNC(=O)CSc1nc(-c2ccccc2)cc(=O)[nH]1	i	i	i	i	i	i
Cc1[nH]c2c(ccc3cccnc32)c1C	i	i	i	i	i	i
Cc1ccc(/C=C2\SC(=S)N(CCC(=O)NNC(=O)c3cccc(O)c3)C2=O)cc1	i	i	i	i	i	32
CCCN(C1CCS(=O)(=O)C1)S(=O)(=O)c1ccc(F)cc1 (stereo not drawn)	i	i	i	i	i	i
SMILES	M1 PAM parental	M1 ag	CHO-K1 Ca antag	CHRM1 PAM	M1 ag parental	CHRM1 antagonist
COC(=O)c1ccc(CN2CCCC(CO)(Cc3ccc(F)cc3F)C2)cc1 (stereo not drawn)	i	i	i	i	i	48
NC(CSC(c1ccccc1)(c1ccccc1)c1ccccc1)C(=O)O (stereo not drawn)	i	i	i	i	i	39.9
Cn1nc(C(C)(C)C)cc1C(=O)NCc1ccc2c(c1)OCO2	i	i	39	i	i	i
COC(=O)c1ccc(CN2CCC(CO)(CCOc3ccccc3)CC2)cc1	i	i	i	i	i	77
Cc1ccc2c(c1)C(=O)N1[C@H]3c4ccccc4OC[C@@H]3[C@H](c3ccccc3)[C@]1(C)C(=O)N2	i	i	i	i	i	64.8
Cc1ccc(CC(=O)Nc2ccncc2)cc1	i	i	36	i	i	i
C=C(C)COc1ccc2oc(C)c(C(=O)OCCOC)c2c1	i	i	i	i	i	i
O=C1CC(c2ccco2)CC(O)=C1C=NCCN1CCNCC1 (stereo not drawn)	i	i	i	i	i	39
COCCCN1CCN(C2Cc3ccccc3Sc3ccc(Cl)cc32)CC1 (stereo not drawn)	i	i	i	i	i	47
COc1ccc(C(=O)CSc2nnc(-c3cccs3)n2-c2ccccc2)cc1	i	i	i	i	i	i
O=C(N/N=C/c1ccc(O)c(O)c1)c1ccc(CSc2cccc3cccnc23)cc1	i	24	i	i	i	i
Cc1nn(C)c2ncc(C(N)=O)c(Oc3ccc(Cl)cc3)c12	i	i	i	i	i	i
O=C(O)C(Cc1c[nH]c2ccccc12)N1C(=O)C2C3c4ccccc4C(c4ccccc43)[C@@H]2C1=O (stereo partly drawn)	i	i	i	i	i	i
CC(=O)c1cc2cccc(OC3(C)CCN(Cc4ccc(-c5ccccn5)cc4)C3)c2o1 (stereo not drawn)	i	i	i	i	i	35
CCCCOc1ccc(/C=C/C(=O)OCC(=O)NC(=O)NCC(C)C)cc1OCC	i	i	i	i	i	i
COc1ccccc1C1CCN(Cc2cccc([N+](=O)[O-])c2)CC1	i	i	i	i	i	35
Cc1ccc(OCC(=O)NNC(=S)NC(=O)C2CCCCC2)c(C)c1	i	20	i	i	i	i
CCOc1ccsc1C(=O)O	i	i	29.9	i	i	i
N=C1/C(=C\c2coc3ccccc3c2=O)C(=O)N=C2SC(c3ccncc3)=NN12	i	51.2	28.8	i	69.2	58.4
CC(C)N1C(=O)S/C(=C/c2ccc(Sc3nc4ccccc4[nH]3)o2)C1=O	i	i	i	i	i	i
CC/C(=N\NC(=O)CSCc1ccc(Cl)cc1)c1ccc2c(c1)OCCO2	i	i	27.6	i	i	i
Cc1ccccc1S(=O)(=O)NC(=O)C1(C)CCN1C(=O)Cc1ccc(C(C)(C)C)cc1 (stereo not drawn)	i	i	i	i	i	i
CCOC(=O)NN1C(=O)c2ccccc2NC1c1ccc(N(C)C)cc1 (stereo not drawn)	i	17	i	i	i	i
O=C(c1cccc(C(F)(F)F)c1)C1CCCN(Cc2cccc(OCCO)c2)C1 (stereo not drawn)	i	i	i	i	i	38.7
Cc1ccc(NC(=O)c2cnc(N3CCN(c4ccccn4)CC3)c3ccccc23)c(Br)c1	i	i	25.9	i	i	32.4
CCOC(=O)C1CCCN(c2c(NCc3ccco3)c(=O)c2=O)C1 (stereo not drawn)	i	26.7	i	i	i	i
